IL2 activator: activators of IL-2 | IL-2 activation reporter assay, cell-based qHTS; stimulated with anti-CD3/CD4/CD28 beads; in transgenic mouse T cells | activation, % (series mostly up to about 46 µM) | 360,000 tested, 0.065% active | AID 652025; in the data active = activation above about 50%; inconclusive = mostly about 30% to 49%; note: 0% is about no effect
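Quantitative HTS in unstimulated transgenic mouse T cells, with memory T cells as non-tolerant control and PMA/ionomycin as tolerance-bypass control. Compound pretreatment lasted 60 minutes before 18 h bead stimulation; EGFP/DsRed fluorescence read.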
ELG1 repair inh: ELG1-dependent DNA repair inhibition | HEK293T ELG1-luciferase reporter, luminescence, 16 h; DNA damage induced by 5-fluorouridine | Potency, µM (highest dose often 46.1 µM), without a hit: at the top dose activity change, negative = inhibition, usual class: inhibitors | 330,000 tested, 2.3% active; note: potency is the fitted concentration of half-maximal effect; % is set by controls: 0 for no effect and ±100 for the full control effect; nearly all actives have a fitted effect of over 55% in size
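5-Fluorouridine DNA damage + compound/DMSO, 2,000 cells/well, 16 h, 37 °C/5% CO2. ONE-Glo, 30 min RT, luminescence. Readout = decrease in reporter signal.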
BRCA1 expr up: increases BRCA1 expression. MCF7-BRCA1-FFLuc reporter, luminescence, 48 h; response scale: scaled: vehicle 0%, 10 µM genistein 100%. Potency, µM (top dose mostly 46.1 µM), inactives show top-dose activation, most hits filed as activators. 380,000 tested, 1.1% active. AID 624202; note: potency is the fitted concentration of half-maximal effect; nearly all actives have a fitted effect of over 80% in size
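Luminescence from a BRCA1-driven firefly luciferase in MCF7 cells was read after 48 h compound exposure at 37 C. Data normalized against DMSO and a 10microM genistein activation control, then curve-fitted across the titration.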
Nrf2 activator: activates Nrf2 signaling. AREc32 ARE-luciferase reporter (MCF7-derived line), luminescence, 24 h. Potency, µM (top dose mostly 46.1 µM), without a hit: at the top dose activation, hits mostly activators. 410,000 tested, 0.31% active. AID 624171; note: potency is the fitted concentration of half-maximal effect; % of control where 0% means no effect; nearly all actives have a fitted effect of over 65% in size
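For detection, Steady-Glo was added and plates sat 30 min at RT; before that, AREc32_Fluc cells grown overnight in OPTI-MEM/5% FBS had been treated with 23 nL compound for 24 hr at 37 deg C.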
Starred values were filed as active, the others as inactive; ? = inconclusive; . = no result shown. Hits are enriched below; roughly 3.1% of the tested compounds scored in any of these assays. Unless noted, calls come from the whole dose curve; as a rule, active = well fitted curve in the direction sought with a large enough effect; inconclusive = small, poorly fitted or top-dose-only effect, or another doubt; inactive = no such curve, though single readings can be large; an effect the other way counts as inactive or inconclusive.

SMILES | IL2 activator | ELG1 repair inh | BRCA1 expr up | Nrf2 activator
CSCCC(C(=O)Nc1c(C)cccc1C)n1c(-c2cc(C)cs2)nc2ccccc21 (stereo unspecified) | 0 | . | . | .
O=C(NCCc1ccccc1Cl)c1cc2ccccn2n1 | . | . | . | 3%
COc1ccc(OC)c(C(=O)CC2OC(=O)c3ccccc32)c1 (stereo unspecified) | -4 | -26% | -48% | 13µM*
Cc1ccccc1-c1noc(-c2ccc(N3CCC(C)CC3)c([N+](=O)[O-])c2)n1 | . | . | 0% | 0%
CCCOc1ccc(C(=O)Nc2ccc(Cl)c(-c3nc4ncccc4o3)c2)cc1 | . | . | . | 1%
Cc1nnsc1S(=O)c1ccc(Cl)c(Cl)c1 (stereo unspecified) | 3 | -15% | -58% | 11µM*
CC1CCN(C(=O)CSc2nc3ccccc3[nH]2)CC1 | -1 | ? | 3.5µM* | 0%
Cc1ccc(S(=O)(=O)N2CCN(CC(=O)Nc3ccc([N+](=O)[O-])cc3)CC2)cc1C | 0 | ? | -69% | 2%
Cc1nc2ccc(C(=O)OC(C)C(=O)c3c(C)[nH]c4ccccc34)cc2nc1C (stereo unspecified) | . | . | 15% | .
Nc1nonc1-n1nnc(C(=O)N/N=C/c2ccc(OCc3cccc(Cl)c3)cc2)c1CN1CCCCC1 | -2 | 0% | 2.5µM* | 2%
COc1ccc(NC(=O)c2cc(-c3cccs3)on2)cc1 | 3 | ? | 4.5µM* | 3%
Cc1nc(N2CCCCC2)sc1C(=O)c1ccc(SCCO)c([N+](=O)[O-])c1 | -7 | 18µM* | -44% | 4%
O=C(CCNC(=O)c1ccccc1)Nc1ccc(Cl)c(S(=O)(=O)N2CCCCC2)c1 | -1 | 16µM* | -45% | 0%
CC(c1ccccc1)N(CCC(c1ccccc1)C1CCOC(C)(C)C1)C(=O)c1ccco1 (stereo unspecified) | 0 | 23µM* | -55% | 0%
CCn1cc(C(=O)N2CCN(c3ccccc3)CC2)c(=O)c2cc(S(=O)(=O)N3CCC(C)CC3)ccc21 | . | . | 0% | 0%
COc1ccc(CNCC(O)(c2ccccc2)c2ccccc2)cc1OC | -5 | 23µM* | 0% | 0%
COc1ccc(NC(=S)NC(=O)c2ccccc2Cl)cc1 | 0 | ? | 13µM* | 6%
CCCCNC(=O)C(=O)N/N=C/c1ccc(OCc2ccccc2)cc1 | -1 | 6% | -2% | -1%
Cc1nnc(N2CCC(C(=O)NCc3cccc(Cl)c3)CC2)c2nn(-c3ccccc3)c(C)c12 | . | . | . | 4%
CCOc1ccc(C2C(C(=O)Nc3ccc(OC)cc3)=C(C)Nc3nc(SCc4ccc(Cl)cc4)nn32)cc1 (stereo unspecified) | . | . | 10% | 0%
CCc1nn2c(-c3ccccc3OC)ccnc2c1-c1ccc(F)cc1 | . | . | -19% | 7%
Cc1cc2oc(=O)cc(CN(C)Cc3cccc(F)c3)c2cc1C | -4 | -2% | 11µM* | 0%
COc1ccc(C)cc1NC(=O)C(Sc1nnnn1C)c1ccccc1 (stereo unspecified) | 1 | -2% | -4% | 1%
Nc1nccc(/C=C/c2c(Cl)cccc2Cl)n1 | -2 | ? | 9% | 11µM*
CC(C)=CC(=O)Nc1nnc(-c2ccccc2C)s1 | 2 | ? | 3.5µM* | 2%
SMILES | IL2 activator | ELG1 repair inh | BRCA1 expr up | Nrf2 activator
CCCc1cc(-c2[nH]ncc2-c2ccc(C(=O)OCC)o2)c(O)cc1O | -2 | ? | -58% | 3%
Cc1nnc2c(Nc3cccc(O)c3)nc3ccccc3n12 | . | . | . | 3.2µM*
CCOc1ccc(OCc2ccc(C(=O)Nc3ccc(Cl)cn3)o2)cc1 | -2 | 6% | ? | 0%
COc1ccc(OC)c2sc(N3CCN(C(=O)C(C)(C)C)CC3)nc12 | . | . | 0% | 5%
Cn1c(Oc2ccccc2)nc2c1c(=O)n(Cc1ccc(Cl)cc1Cl)c(=O)n2C | . | . | . | 0%
CC(=O)c1c(C)[nH]c(C(=O)OCc2csc(CC(=O)Nc3ccccc3C)n2)c1C | 0 | 13µM* | -30% | 5%
O=C(CCSCc1ccc(Cl)cc1)N1CCN(c2ccccc2F)CC1 | . | . | . | 0%
O=C(c1noc2c1CCCCC2)N1CCN(c2cccc(C(F)(F)F)c2)CC1 | . | . | . | 0%
CC(=O)NC(=S)Nc1sc2c(c1C(N)=O)CCC(C)C2 (stereo unspecified) | 1 | ? | 4.5µM* | 8%
Cc1ccc(SCC(=O)Nc2ccccc2C(=O)O)cc1 | -2 | ? | 4.5µM* | 0%
O=C(COc1ccccc1C(=O)Nc1ccccc1)NC1CCCCC1 | . | . | 0% | .
Cc1ccc(C2=CC(c3ccccc3)n3ncnc3N2)cc1 (stereo unspecified) | 0 | . | 0% | 1%
COc1cccc2[nH]c3c(N4CCN(Cc5ccc6c(c5)OCO6)CC4)ncnc3c12 | . | 23µM* | . | .

Bioassay records as filed in PubChem.
